Assay [1] in a line: qHTS assay to identify small molecule antagonists of the sonic hedgehog signaling (Shh) pathway (AID 1259369; calls by dose curve; further: nearly all actives have a fitted effect of over 45% in size; further: potency means the concentration at half of the fitted maximal effect). The method in brief:
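NIH/3T3-derived 3T3Gli1-Luc cells with stably integrated Gli1-Luc reporter were preincubated 4hr at 37 C, then given compounds in DMSO plus Shh conditioned medium and incubated 24hr. Firefly luciferase luminescence read after 30min reagent at room temperature.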

Assay [2] has as its target Estrogen receptor beta (Homo sapiens) (UniProt Q92731). The experiment in a line: qHTS assay to identify small molecule agonists of the estrogen receptor beta (ER-beta) signaling pathway (AID 1259377; active means well fitted activation curve with a large enough effect in the signal ratio in the repeat runs, not every such curve was filed as active; the % refers to the signal ratio). The method in brief: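 HEK293T ER-beta-UAS-bla; 2% charcoal-stripped FBS; cells pre-incubated 6 hr, compound 16 hr, 37C/5% CO2; LiveBLAzer B/G FRET substrate 2 h RT; fluorescence intensity read.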

The nature of assay [3]: qHTS assay to identify small molecule agonists of the estrogen receptor beta (ER-beta) signaling pathway - cell viability counter screen (AID 1259380). Further: nearly all actives have a fitted effect of over 30% in size. Further: potency means the concentration at half of the fitted maximal effect. The method in brief:
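ER-beta-UAS-bla HEK293T cells in medium with 2% charcoal-stripped FBS were preincubated 6 hr at 37C, dosed with compound in DMSO for 16 hr, then after the bla read, CellTiter-Glo was added for 30 min at room temperature; luminescence recorded.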
(In general: Quantitative high-throughput screening tests each substance at several concentrations.)

Assay [4] is described as follows: qHTS assay to identify small molecule agonists or antagonists of the thyroid stimulating hormone receptor (TSHR) signaling pathway - wild type cell line counter screen (AID 1259384; calls by dose curve). Summed up:
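Counter screen in untransfected Hek293: compounds (15-point titration, triplicate) plus phosphodiesterase inhibitor Ro20-1724 added after 18 h plating; 30 min RT. Intracellular cAMP via competitive d2/cryptate immunoassay, 1 h incubation.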

In assay [5] the target is Thyrotropin receptor (Homo sapiens) (UniProt P16473). Nature of the assay: qHTS assay to identify small molecule antagonists of the thyroid stimulating hormone receptor (TSHR) signaling pathway (AID 1259385; calls by dose curve; further: nearly all actives have a fitted effect of over 20% in size; further: potency means the concentration at half of the fitted maximal effect). The method in brief:
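Antagonist mode: compound-treated TSHR-expressing HEK293 cells were stimulated with 1.5 ng/mL TSH (final) in presence of Ro20-1724 for 30 min at RT. HTRF cAMP detection after 1 h; each compound tested at 15 concentrations, triplicate.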

Assay [6] deals with Progesterone receptor (Homo sapiens) (UniProt P06401). Nature of the assay: qHTS assay to identify small molecule agonists of the progesterone receptor (PR) signaling pathway (AID 1346784; calls by dose curve; further: nearly all actives have a fitted effect of over 30% in size). Summed up:
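Beta-lactamase reporter read-out: after 16 hr compound treatment at 37C and a further 2 hr at room temperature with LiveBLAzer B/G FRET substrate, fluorescence was measured in PR-UAS-bla HEK 293T cells grown in 2% charcoal-stripped serum.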

Assay [7] can be described thus: qHTS assay to identify small molecule antagonists of the TGF-beta/Smad signaling pathway - cell viability counter screen (AID 1346824). Further: nearly all actives have a fitted effect of over 50% in size. Further: potency means the concentration at half of the fitted maximal effect. The method in brief:
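Cytotoxicity counter-screen run in the same wells as the beta-lactamase Smad reporter read: CellTiter-Glo luminescence after 30 min at room temperature. HEK 293T SBE-bla cells had 5 hr compound exposure at 37 C with TGF-beta1 (0.25 ng/mL stock).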

Assay [8] can be described thus: qHTS assay to identify small molecule agonists of the TGF-beta/Smad signaling pathway - cell viability counter screen (AID 1346829). Further: nearly all actives have a fitted effect of over 45% in size. Further: potency means the concentration at half of the fitted maximal effect. The method in brief: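 Same-well cytotoxicity: CellTiter-Glo added after the 2 hr room-temperature beta-lactamase substrate step, luminescence measured 30 min later; cells had 5 hr of compound at 37 C.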
The nature of assay [9]: qHTS assay to identify small molecule agonists of the TGF-beta/Smad signaling pathway (AID 1346859; active means well fitted activation curve with a large enough effect in the signal ratio in the repeat runs, not every such curve was filed as active; the % refers to the signal ratio; further: series mostly up to about 77 µM). Summed up:
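SBE-bla HEK 293T, 4,000 cells/well, plated o/n; cpd in DMSO, 5 hr, 37 C/5% CO2; B/G FRET substrate 2 hr RT; ex 405, em 460/530 nm.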

A short description of assay [10]: qHTS assay to identify small molecule agonists of the androgen receptor (AR) signaling pathway in the presence of an antagonist - cell viability counter screen (AID 1259379). Further: nearly all actives have a fitted effect of over 25% in size. Further: potency means the concentration at half of the fitted maximal effect. Summed up:
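MDA-kb2 human breast carcinoma cells (stable MMTV-luciferase, AR/GR responsive) were seeded 3,000 cells/well, pre-incubated 5 hr at 37C without CO2, then given 3.0uM nilutamide and compounds at 15 concentrations for 16 hr. Viability was read by CellTiter-Fluor fluorescence.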

Assay [11] concerns the target Androgen receptor (Homo sapiens) (UniProt P10275). The experiment in a line: qHTS assay to identify small molecule agonists of the androgen receptor (AR) signaling pathway in the presence of an antagonist (AID 1259381; calls by dose curve; further: nearly all actives have a fitted effect of over 15% in size). Summed up:
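MDA-kb2 human breast carcinoma cells carrying an MMTV-luciferase reporter (AR- and GR-responsive) were treated with compounds at 15 concentrations plus 3.0uM final nilutamide for 16hr at 37C without CO2; luminescence was read after ONE-Glo addition.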

A short description of assay [12]: qHTS assay to identify small molecule antagonists of the estrogen receptor beta (ER-beta) signaling pathway - cell viability counter screen (AID 1259382). Further: nearly all actives have a fitted effect of over 55% in size. Further: potency means the concentration at half of the fitted maximal effect. The method in brief: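 ER-beta-UAS-bla HEK293T cells (2,000/well, 2% charcoal-stripped FBS) were pre-incubated 6 hr at 37C, then given compound plus 1nM final 17-beta-estradiol for 16 hr. Viability was read in the same wells by CellTiter-Glo luminescence after 30 min at room temperature.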

Assay [13] addresses Estrogen receptor (Homo sapiens) (UniProt P03372). Nature of the assay: qHTS assay to identify small molecule agonists of the estrogen receptor alpha (ER-alpha) signaling pathway in the presence of an antagonist (AID 1259383; calls by dose curve; further: top concentration of the series differs between compounds; nearly all actives have a fitted effect of over 15% in size). The method in brief: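 VM7Luc4E2 cells (endogenous full-length ER-alpha, 4×ERE-luciferase) were precultured 5 days in phenol red-free medium with 10% charcoal-stripped FBS, given 10.0nM ICI-182,780 (final), then treated with compounds at 15 concentrations for 22hr at 37C; luminescence read with ONE-Glo.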

A short description of assay [14]: qHTS assay to identify small molecule agonists of the estrogen receptor alpha (ER-alpha) signaling pathway in the presence of an antagonist - cell viability counter screen (AID 1259386).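 Further: cells exposed to compounds for 22 h at 37 °C before the viability read; nearly all actives have a fitted effect of over 30% in size.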 Further: potency means the concentration at half of the fitted maximal effect. Summed up:
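VM7Luc4E2 cells (endogenous full-length ER-alpha, 4×ERE-luciferase) were held 5 days in phenol red-free medium with 10% charcoal-stripped FBS, plated, then given 10.0nM ICI-182,780 and compounds at 15 concentrations for 22hr at 37C; viability read by CellTiter-Fluor fluorescence.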

A short description of assay [15]: qHTS assay to identify small molecule antagonists of the progesterone receptor (PR) signaling pathway - cell viability counter screen (AID 1346798). Further: nearly all actives have a fitted effect of over 50% in size. Further: potency means the concentration at half of the fitted maximal effect. The method in brief: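 HEK293T PR-UAS-bla, 2% charcoal-stripped FBS; 4 hr pre-plate; cpd + R5020, 16 h 37C; LiveBLAzer read first; then CellTiter-Glo 30 min RT, luminescence.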
Assay [16] in a line: qHTS assay to identify small molecule agonists of the progesterone receptor (PR) signaling pathway - cell viability counter screen (AID 1346799; calls by dose curve; further: nearly all actives have a fitted effect of over 45% in size; further: potency means the concentration at half of the fitted maximal effect). The method in brief: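 Luminescence from CellTiter-Glo, added after the beta-lactamase FRET read in the same wells, gave cytotoxicity in PR-UAS-bla HEK293T cells treated with compounds for 16 hr at 37C.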
For assay [17], the target named is Thyrotropin-releasing hormone receptor (Homo sapiens) (UniProt P34981). The experiment in a line: qHTS assay to identify small molecule antagonists of the thyrotropin-releasing hormone receptor (TRHR) signaling pathway (AID 1346877; active means well fitted inhibition curve with a large enough effect in the repeat runs, not every such curve was filed as active; further: series mostly up to about 51 µM). Summed up:
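TRHR-expressing HEK293 cells were seeded, cultured 18 h at 37 °C, then loaded with calcium dye for 2 h. Compounds were pre-incubated 5 min at room temperature before 1 nM TRH (final) was added, and kinetic fluorescence was recorded for 3 min.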

Assay [18] shares this target. Nature of the assay: qHTS assay to identify small molecule agonists of the thyrotropin-releasing hormone receptor (TRHR) signaling pathway (AID 1346891; calls by dose curve; further: series mostly up to about 58 µM). The method in brief: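 Intracellular calcium rise, read as fluorescence every second for 3 min, served as the agonist signal in dye-loaded HEK293 cells expressing TRHR; each compound ran at 15 concentrations in triplicate.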

For assay [19], the target named is Estrogen receptor beta (Homo sapiens) (UniProt Q92731). The experiment in a line: qHTS assay to identify small molecule antagonists of the estrogen receptor beta (ER-beta) signaling pathway (AID 1259378; active means well fitted inhibition curve with a large enough effect in the signal ratio in the repeat runs, not every such curve was filed as active; the % refers to the signal ratio; further: potency means the concentration at half of the fitted maximal effect). The method in brief:
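Antagonist mode: compounds added to beta-lactamase reporter HEK293T ER-beta-UAS cells stimulated with E2 (1nM final), 16 hr at 37C. LiveBLAzer B/G FRET substrate, 2 hours room temperature, fluorescence read-out.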

Assay [20] addresses Progesterone receptor (Homo sapiens) (UniProt P06401). The experiment in a line: qHTS assay to identify small molecule antagonists of the progesterone receptor (PR) signaling pathway (AID 1346795; active means well fitted inhibition curve with a large enough effect in the signal ratio in the repeat runs, not every such curve was filed as active; the % refers to the signal ratio; further: potency means the concentration at half of the fitted maximal effect). Summed up: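 Read-out is fluorescence from the LiveBLAzer B/G FRET substrate, cleaved by a UAS-controlled beta-lactamase in PR-UAS-bla HEK293T cells after 16 hr exposure to compound plus 1 nM promegestone (final), followed by 2 hr at room temperature.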

The source of these data is PubChem BioAssay (Tox21).

Unmarked numbers belong to inactive results. Records with an inconclusive call do not appear. Active and inactive are the calls of the source. Unless noted, the call rests on the fitted dose curve; in most records, active means well fitted curve in the direction sought with a large enough effect in the repeat runs; inconclusive means weak or mixed curves; inactive means no such curve, though single readings can be large; an effect the other way counts as inactive or inconclusive.

Androgen receptor (Homo sapiens), sequence (P10275 whole entry, looked up): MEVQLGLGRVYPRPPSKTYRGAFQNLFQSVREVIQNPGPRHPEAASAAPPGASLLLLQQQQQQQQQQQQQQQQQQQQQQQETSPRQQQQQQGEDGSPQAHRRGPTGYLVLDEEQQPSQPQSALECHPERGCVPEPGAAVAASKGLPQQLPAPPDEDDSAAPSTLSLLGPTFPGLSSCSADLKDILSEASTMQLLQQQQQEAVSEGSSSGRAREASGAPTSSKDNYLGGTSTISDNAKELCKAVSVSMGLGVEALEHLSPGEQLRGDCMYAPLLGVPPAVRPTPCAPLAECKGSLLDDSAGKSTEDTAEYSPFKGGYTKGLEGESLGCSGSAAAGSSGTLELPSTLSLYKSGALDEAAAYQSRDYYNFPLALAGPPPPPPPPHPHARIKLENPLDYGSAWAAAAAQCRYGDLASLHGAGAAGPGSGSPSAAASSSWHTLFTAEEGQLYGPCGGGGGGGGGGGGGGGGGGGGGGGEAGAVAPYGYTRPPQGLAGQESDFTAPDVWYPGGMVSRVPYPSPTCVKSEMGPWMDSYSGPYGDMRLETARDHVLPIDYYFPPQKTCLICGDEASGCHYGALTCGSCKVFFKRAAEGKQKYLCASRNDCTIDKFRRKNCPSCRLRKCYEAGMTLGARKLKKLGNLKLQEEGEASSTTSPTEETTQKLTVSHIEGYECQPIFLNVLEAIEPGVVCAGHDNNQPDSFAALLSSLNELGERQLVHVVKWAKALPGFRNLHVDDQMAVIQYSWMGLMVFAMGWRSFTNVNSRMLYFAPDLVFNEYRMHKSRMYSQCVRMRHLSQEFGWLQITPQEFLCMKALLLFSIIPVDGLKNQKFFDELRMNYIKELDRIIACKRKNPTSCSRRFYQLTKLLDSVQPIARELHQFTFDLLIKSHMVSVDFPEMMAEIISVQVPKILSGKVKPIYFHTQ
Thyrotropin receptor (Homo sapiens), sequence (P16473 whole entry, looked up): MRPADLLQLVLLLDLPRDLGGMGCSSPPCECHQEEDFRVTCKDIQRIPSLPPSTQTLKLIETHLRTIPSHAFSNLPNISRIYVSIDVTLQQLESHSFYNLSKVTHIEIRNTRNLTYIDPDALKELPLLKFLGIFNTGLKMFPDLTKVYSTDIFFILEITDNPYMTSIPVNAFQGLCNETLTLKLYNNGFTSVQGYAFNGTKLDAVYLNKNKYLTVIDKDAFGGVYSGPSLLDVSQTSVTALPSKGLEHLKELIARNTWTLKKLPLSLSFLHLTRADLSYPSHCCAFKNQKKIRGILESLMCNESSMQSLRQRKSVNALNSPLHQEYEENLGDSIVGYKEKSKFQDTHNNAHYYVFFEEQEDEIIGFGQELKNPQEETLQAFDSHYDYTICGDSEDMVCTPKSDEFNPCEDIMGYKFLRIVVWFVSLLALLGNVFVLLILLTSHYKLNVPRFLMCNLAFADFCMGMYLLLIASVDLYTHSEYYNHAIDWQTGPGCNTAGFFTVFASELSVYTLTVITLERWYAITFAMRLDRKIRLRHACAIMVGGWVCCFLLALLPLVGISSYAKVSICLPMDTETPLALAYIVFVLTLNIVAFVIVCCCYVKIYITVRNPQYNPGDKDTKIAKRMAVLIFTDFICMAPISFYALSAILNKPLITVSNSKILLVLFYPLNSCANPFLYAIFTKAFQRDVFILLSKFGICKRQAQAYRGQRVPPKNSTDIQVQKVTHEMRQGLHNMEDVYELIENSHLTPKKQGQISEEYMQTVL
Thyrotropin-releasing hormone receptor (Homo sapiens), sequence (P34981 whole entry, looked up): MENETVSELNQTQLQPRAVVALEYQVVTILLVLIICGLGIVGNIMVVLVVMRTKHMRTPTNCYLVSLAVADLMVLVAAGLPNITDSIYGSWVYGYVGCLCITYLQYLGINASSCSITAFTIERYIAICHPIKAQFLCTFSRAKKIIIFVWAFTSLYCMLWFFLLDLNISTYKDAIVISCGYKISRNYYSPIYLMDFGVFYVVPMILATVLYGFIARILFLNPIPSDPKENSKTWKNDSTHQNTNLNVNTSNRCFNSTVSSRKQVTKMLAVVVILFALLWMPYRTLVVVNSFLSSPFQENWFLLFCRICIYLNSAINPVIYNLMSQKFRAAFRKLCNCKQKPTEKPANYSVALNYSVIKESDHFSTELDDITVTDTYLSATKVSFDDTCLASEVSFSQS
Estrogen receptor (Homo sapiens), sequence (P03372 whole entry, looked up): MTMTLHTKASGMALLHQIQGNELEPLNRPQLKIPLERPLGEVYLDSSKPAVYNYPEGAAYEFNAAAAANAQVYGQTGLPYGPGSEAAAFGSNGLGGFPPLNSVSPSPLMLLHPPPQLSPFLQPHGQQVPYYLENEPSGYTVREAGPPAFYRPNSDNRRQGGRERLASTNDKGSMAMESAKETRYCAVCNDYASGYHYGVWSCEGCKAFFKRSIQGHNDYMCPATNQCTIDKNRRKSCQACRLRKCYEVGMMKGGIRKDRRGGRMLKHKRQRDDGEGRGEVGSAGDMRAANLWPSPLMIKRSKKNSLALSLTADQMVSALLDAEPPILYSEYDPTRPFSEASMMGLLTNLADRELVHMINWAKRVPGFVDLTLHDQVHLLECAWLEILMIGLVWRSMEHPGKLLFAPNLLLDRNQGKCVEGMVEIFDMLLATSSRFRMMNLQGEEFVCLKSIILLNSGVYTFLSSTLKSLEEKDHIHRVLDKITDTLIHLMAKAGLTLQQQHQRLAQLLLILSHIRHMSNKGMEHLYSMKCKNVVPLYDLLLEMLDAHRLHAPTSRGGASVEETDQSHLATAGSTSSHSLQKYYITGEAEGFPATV
Estrogen receptor beta (Homo sapiens), sequence (Q92731 whole entry, looked up): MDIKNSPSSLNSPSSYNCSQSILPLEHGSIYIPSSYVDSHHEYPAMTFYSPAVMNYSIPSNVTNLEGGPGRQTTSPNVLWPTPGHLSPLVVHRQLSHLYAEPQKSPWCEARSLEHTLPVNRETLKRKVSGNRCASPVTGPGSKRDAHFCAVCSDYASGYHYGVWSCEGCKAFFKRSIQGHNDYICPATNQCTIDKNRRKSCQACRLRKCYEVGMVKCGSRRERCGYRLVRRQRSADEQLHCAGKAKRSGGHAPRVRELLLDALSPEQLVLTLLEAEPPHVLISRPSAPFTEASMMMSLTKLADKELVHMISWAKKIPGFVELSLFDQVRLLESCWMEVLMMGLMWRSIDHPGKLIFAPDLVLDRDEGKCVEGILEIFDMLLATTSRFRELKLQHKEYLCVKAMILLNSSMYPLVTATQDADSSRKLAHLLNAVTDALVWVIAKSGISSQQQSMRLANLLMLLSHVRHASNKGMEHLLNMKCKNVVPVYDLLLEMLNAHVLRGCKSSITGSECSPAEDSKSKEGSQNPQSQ
Progesterone receptor (Homo sapiens), sequence (P06401 whole entry, looked up): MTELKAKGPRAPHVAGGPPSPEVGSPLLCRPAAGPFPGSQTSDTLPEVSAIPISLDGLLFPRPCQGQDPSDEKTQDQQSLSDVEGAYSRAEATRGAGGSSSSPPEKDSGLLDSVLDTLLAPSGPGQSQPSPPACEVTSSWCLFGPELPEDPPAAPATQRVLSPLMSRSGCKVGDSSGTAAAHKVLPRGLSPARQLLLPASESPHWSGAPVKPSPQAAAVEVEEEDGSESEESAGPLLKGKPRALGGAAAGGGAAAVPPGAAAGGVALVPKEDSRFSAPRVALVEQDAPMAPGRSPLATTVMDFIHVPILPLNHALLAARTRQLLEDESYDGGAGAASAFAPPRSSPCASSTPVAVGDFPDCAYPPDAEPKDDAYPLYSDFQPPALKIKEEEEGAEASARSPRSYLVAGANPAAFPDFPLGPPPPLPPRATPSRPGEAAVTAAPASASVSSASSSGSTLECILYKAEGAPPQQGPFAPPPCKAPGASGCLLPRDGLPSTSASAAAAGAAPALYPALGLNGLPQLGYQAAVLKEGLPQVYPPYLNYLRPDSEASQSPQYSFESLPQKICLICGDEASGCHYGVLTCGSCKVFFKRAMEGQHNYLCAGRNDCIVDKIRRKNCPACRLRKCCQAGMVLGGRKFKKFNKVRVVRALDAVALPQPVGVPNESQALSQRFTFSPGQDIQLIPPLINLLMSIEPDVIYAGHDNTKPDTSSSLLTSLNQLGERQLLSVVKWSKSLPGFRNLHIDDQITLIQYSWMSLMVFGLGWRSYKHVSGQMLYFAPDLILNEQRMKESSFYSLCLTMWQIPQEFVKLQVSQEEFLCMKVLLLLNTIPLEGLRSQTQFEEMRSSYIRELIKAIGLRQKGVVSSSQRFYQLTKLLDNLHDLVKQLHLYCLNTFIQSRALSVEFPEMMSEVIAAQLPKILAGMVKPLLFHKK

As to `O=c1[nH]c2ccccc2n1CCCN1CCC(n2c(=O)[nH]c3cc(Cl)ccc32)CC1`, the Potency is 4.22 µM (active) in assay [1], 9.44 µM (active) in [3] and 29.8 µM (active) in [5]. The Potency result in [2], in [6], in assay [7] and in assay [8] was “inactive” in each case. In addition, the compound was called inactive in [4] and in assay [9].
Turning to `CC1(C)CN=C(NN=C(/C=C/c2ccc(C(F)(F)F)cc2)/C=C/c2ccc(C(F)(F)F)cc2)NC1`, the Potency in assay [1] is 6.86 µM (active); in assay [10] it was 30.6 µM (active); in [3] it was 19.3 µM (active); in assay [12], 19.3 µM (active); in assay [14], 43.3 µM (active); in [15] it was 38.6 µM (active). Further, the results for the Potency in assay [16], in assay [7] and in assay [8] were 21.7 µM (active), 38.9 µM (active) and 34.7 µM (active), respectively. The Potency result in assay [11] and in assay [13] was “inactive” each time. Also, the outcome in [4] was inactive.
Turning to `CC(=O)C(Cl)(Cl)Cl`, the Potency in assay [1] is 5.9 µM (active); in assay [10], 20.9 µM (active). The Potency result in assay [3], in assay [11], in assay [12], in assay [13], in assay [15] and in assay [7] was “inactive” throughout. Besides, the Potency result in assay [8], in assay [17] and in [18] was “inactive” throughout. The result in [9] was inactive.
Turning to `CC(C)CC(C)Nc1ccc(Nc2ccccc2)cc1` (configuration not stated), the Potency is 12 µM (active) in [1]; 30.1 µM (active) in assay [19]; 67.4 µM (active) in assay [3]; 60.1 µM (active) in [14]; 47.7 µM (active) in assay [20]. Also, the Potency result in [13], in assay [5], in assay [17] and in assay [18] was “inactive” each time. In assay [9], the call was inactive.
Consider `CC(C)OS(C)(=O)=O`, for which the Potency result in [1], in assay [19], in assay [10], in [3], in [5] and in [14] was “inactive” in each case. Also, the Potency result in [6], in [20], in [15], in [16], in [7] and in assay [8] was “inactive” each time. For the same compound, in assay [17], the Potency result was “inactive”. In addition, the call in assay [4] and in assay [9] was inactive.
Turning to `CCOC(=O)c1ccccc1S(=O)(=O)NC(=O)Nc1nc(Cl)cc(OC)n1`, the Potency result in assay [1], in assay [10], in assay [3], in [11], in assay [12] and in [13] was “inactive” throughout. The Potency entry in [5], in assay [6], in assay [20], in [15], in [7] and in [8] was “inactive” each time. The compound was classed as inactive in assay [4] and in [9].
As to `N#CCCC(Br)(C#N)CBr` (configuration not stated), the Potency is 21.7 µM (active) in [1], 43.3 µM (active) in [3] and 54.5 µM (active) in assay [5]. Further, the Potency result in assay [2], in assay [13], in [7], in assay [8] and in assay [18] was “inactive” each time. In addition, the compound was called inactive in assay [4] and in assay [9].
